In all, about 330,000 compounds went through this assay and about 1,000 (0.3%) were called active. Where a call stands in place of a potency, no number is given. About 3% were inconclusive and are not listed. The sample holds actives, similar compounds and a random draw of the others, so the mix is not that of the screen. The call rests on the fitted dose curve; in most records, active means well fitted inhibition curve with a large enough effect; inconclusive means small, poorly fitted or top-dose-only effect; inactive means no such curve, though single readings can be large or run the other way; tested in mouse RAW 264.7 cells.

We go through 55 compounds from PubChem BioAssay AID540303 (National Center for Advancing Translational Sciences (NCATS), 2011).
Potency means the concentration at half of the fitted maximal effect.

A short description of this assay: qHTS for Inhibitors of Cell Surface uPA Generation. Further: nearly all actives have a fitted effect of over 55% in size. The settings on record: cell surface uPA generation assay; series mostly up to 38.3 µM. The text has this: The overall objective of this project is to perform a quantitative high throughput screen (qHTS) to identify novel compounds that inhibit the generation of cell surface urokinase activity. The urokinase plasminogen activator (uPA) is one of the two primary endogenous systems that mediate plasminogen activation into plasmin. Members of this system, including uPA and its receptor (uPAR), are overexpressed in several malignant tumors. This system plays a major role in adhesion, migration, invasion and metastasis of cancer cells. Small molecule inhibitors of the uPA system will serve as probes to understand the molecular mechanisms of the uPA cascade and better understanding the microenvironmental circumstances that facilitate the activation of plasminogen by uPA, and finally may provide novel candidate agents for anticancer drug therapy.
[…] […] Upon inhibition of the uPA activation cascade, the subsequent cell surface uPA activity-dependent translocation of LF into the cytoplasm is inhibited. ATP-Lite is used to measure intracellular ATP concentrations, which remain increased if LF entry into the cytoplasm is inhibited. This validation assay was performed using a small set of validation compounds.
NIH Chemical Genomics Center [NCGC]
NIH Molecular Libraries Probe Centers Network [MLPCN]
Assay Submitter (PI): Thomas Bugge, National Institute of Dental and Craniofacial Research, NIH
Cultured RAW 264.7 were dispensed into 1536-well clear bottom, white walled tissue culture plates at a density of 4000 cells/well and were incubated overnight (12-16 h) at 37 C in a 5% CO2 incubator. Serially diluted compounds in 23 nl DMSO were added to cells. […] Compound and reagent-treated plates were incubated for 24 h at 37 C in a 5% CO2 incubator. Perkin Elmer ATPlitetrade mark 1 step (3 ul) was then added to each well. Luminescence was detected using a Perkin Elmer ViewLuxtrade mark plate reader.
1.Dispensing RAW 264.7 cells into 1536-well, white walled tissue culture plates at a density of 4000 cells/well (4 uL).
2.Incubation at 37 C in a 5% CO2 incubator overnight.
3.Serially diluting compounds (1:5 serial dilution; 0.0024 uM to […] final concentration) in 23 nl DMSO.
5.Incubating the compound and reagent-treated plates for 24 hours at 37 C in a 5% CO2 incubator.
6.Adding ATP-Lite (3 ul).
7.Reading plates by ViewLux with an exposure length of 5 seconds.
In general terms: qHTS replaces the single test concentration by a dilution series.
For `CC(=O)c1cccc(-c2ccc(CN3C(CC(C)C)C(=O)N(Cc4cn(CC5CCCCC5)nn4)CCS3(=O)=O)cc2)c1` (stereo not given), the Potency result was “inactive”.

With `Cc1ccc(OCCNC(=O)c2cccc(S(=O)(=O)N3CCN(Cc4ccccc4)CC3)c2)cc1`, the Potency result is “inactive”.

With `COc1ccc(-c2ccc3c(c2)C2CC3CCN2CCC#N)cc1` (stereo not given), the Potency result was “inactive”.

Consider `O=C(Cc1ccc(Cl)cc1)NC1CCS(=O)(=O)C1` (stereo not given), for which the Potency result is “inactive”.

For `CCN1/C(=C\c2ccc3ccccc3[n+]2CC)Sc2cc(C)ccc21`, the Potency is 3.55 µM (active).

With `C=CCCC(=O)N1C[C@H]2CON(C)[C@H]2C[C@H]1c1cccc(Nc2ccccc2)c1`, the Potency entry is “inactive”.

Take `COc1ccc(OC)c(/C=C/C(=O)OCC(=O)Nc2ccc3c(c2)OCCO3)c1`: the Potency result is “inactive”.

Take `COC(=O)Cc1nc2c(N)nc(N)nc2[nH]c1=O`: the Potency result was “inactive”.

On to `O=C(NCCCn1ccnc1)c1cc(-c2ccccc2)on1`, for which the Potency is 5.62 µM (active).

As for `COc1cc(C)cc(CN2CCC(Cc3ccccc3)CC2)c1O`, the Potency entry was “inactive”.

As to `Cc1c(/C=N\NC(=O)c2cc3ccccc3o2)c2ccccc2n1C`, the Potency was 3.55 µM (active).

In the case of `COc1ccc(CC2c3cc(OC)c(OC)cc3CC[N+]2(C)CCC(=O)OCCCCCOC(=O)CC[N+]2(C)CCc3cc(OC)c(OC)cc3C2Cc2ccc(OC)c(OC)c2)cc1OC` (stereo not given), the Potency is 10 µM (active).

Regarding `COCC(=O)N(C)[C@H]1C[C@H]2c3cc(Oc4ccccc4C)ccc3CCN2C(=O)[C@H]1[C@H](C)O`, the Potency entry is “inactive”.

As for `NC(CSC1(c2ccccc2)c2ccccc2-c2ccccc21)C(=O)O` (stereo not given), the Potency entry is “inactive”.

Consider `CC(=O)Nc1ccc(C(=O)Nc2cc(S(=O)(=O)N3CCOCC3)ccc2N2CCOCC2)cc1`, for which the Potency result is “inactive”.

As to `COc1ccc(NC(=S)NC2CCS(=O)(=O)C2)cc1` (stereo not given), the Potency entry was “inactive”.

Take `C[C@@H](NC(=O)[C@@H]1Cc2ccccc2CN1)C(=O)NC1CCCC1`: the Potency was 7.08 µM (active).

With `Cc1ccc(-c2cn3cc([N+](=O)[O-])ccc3n2)cc1`, the Potency entry was “inactive”.

Turning to `COc1cc(/C=N\NC(=O)c2nonc2N)c(OC)cc1Br`, the Potency is 7.94 µM (active).

`COc1cc(CN2CCC(C(N)=O)CC2)ccc1OCc1ccccc1`: the Potency entry was “inactive”.

As to `O=C(Nc1ccn(CCCNCc2ccc3[nH]ccc3c2)c(=O)n1)OCc1ccccc1`, the Potency entry was “inactive”.

On to `CCc1c(Nc2ccccc2C)nc(N)[nH]c1=O`, for which the Potency result was “inactive”.

Consider `Cc1cccc(NC(=S)N2CCC(C(=O)c3ccc(F)cc3)CC2)c1`, for which the Potency entry was “inactive”.

For `Nc1ccc2[nH]c(=S)sc2c1`, the Potency entry was “inactive”.

Regarding `CC(=O)OC1CCC2C3CCC4=C(CC(F)C(=O)C4)C3CCC12C` (stereo not given), the Potency entry is “inactive”.

Turning to `CC(C=Cc1ccccc1)=NNS(=O)(=O)c1ccc([N+](=O)[O-])cc1`, the Potency result is “inactive”.

`CC(C)=CCc1ccc(O)c(=O)cc1C(C)C`: the Potency entry was “inactive”.

For the compound `C/C(=N\Nc1ccc(Cl)nn1)c1ccccc1O`, the Potency entry was “inactive”.

As for `c1ccc(CCc2ccccn2)cc1`, the Potency result is “inactive”.

As for `COc1ccc(N=C2C=CC(=O)O2)cc1`, the Potency result was “inactive”.

For the compound `Cc1ccc2c(c1)C1CN(C)CCC1N2C(=S)Nc1ccc(OC(F)F)cc1` (stereo not given), the Potency result is “inactive”.

`O=C(Nc1ncccc1O)c1ccc(S(=O)(=O)N2CCCC2)cc1`: the Potency is 7.94 µM (active).

On to `COc1ccc(Br)cc1/C=N/Nc1ccc(S(=O)(=O)Nc2ccccc2C(=O)O)cc1[N+](=O)[O-]`, for which the Potency result was “inactive”.

As for `Cc1nc2cc(NC(=O)Nc3cccc(F)c3)ccc2n1C`, the Potency was 3.98 µM (active).

For the compound `Oc1c(CN2CCCC2)cc(COCc2ccccc2)c2cccnc12`, the Potency was 4.47 µM (active).

Consider `CC(C)(C)OC(=O)NNc1c2ccccc2nc2ccccc12`, for which the Potency entry is “inactive”.

Regarding `CC(=NNC(=S)N1CCCCCC1)c1ccccn1`, the Potency result is “inactive”.

Consider `COc1cc(/C=C2\Oc3ccc(C#Cc4ccc(O)cc4)cc3C2=O)cc(OC)c1`, for which the Potency was 4.47 µM (active).

Regarding `Cc1cc(NC(=O)C(C)SCC(=O)Nc2cccc(S(=O)(=O)N3CCCCCC3)c2)no1` (stereo not given), the Potency entry was “inactive”.

As for `CC(CNC(=O)Cn1cnc2c(OCc3ccccc3)ncnc21)c1ccccc1` (stereo not given), the Potency result is “inactive”.

Turning to `Cc1ccn2cc(C(=O)NC3CCN(Cc4ccccc4)CC3)nc2c1`, the Potency result was “inactive”.

Turning to `Cc1ccc(S(=O)(=O)N2CCC(C(=O)N3CCCCCCC3)CC2)cc1`, the Potency entry was “inactive”.

With `N/C(=N\OC(=O)c1ccc([N+](=O)[O-])cc1)c1ccccn1`, the Potency entry is “inactive”.

For `COc1ccc(CNc2ncnc3ccccc23)cc1`, the Potency result is “inactive”.

As for `COc1ccc(-c2cn3cccnc3n2)cc1`, the Potency result is “inactive”.

As to `O=S(=O)(Cc1ccc(Cl)cc1Cl)c1ccc(Cl)cc1`, the Potency result was “inactive”.

As for `CC(=O)OC1CCC2(C)C(=CCC3C4CC(=O)N(O)C(=O)C4(C)CCC32)C1` (stereo not given), the Potency entry is “inactive”.

For `C[C@@H]1ON(C)[C@H]2C[C@H]3c4cc(N5CCN(C)CC5)ccc4CCN3C(=O)[C@@H]12`, the Potency entry is “inactive”.

Consider `COc1ccc2c(c1)C(=O)CC(c1ccccc1)O2` (stereo not given), for which the Potency result was “inactive”.

In the case of `CCCCN(C(=O)CSCc1ccc(C)cc1)c1c(N)n(Cc2ccccc2)c(=O)[nH]c1=O`, the Potency entry is “inactive”.

With `OCC(O)C1OCOC(C(O)CO)C1O` (stereo not given), the Potency result is “inactive”.

As for `COc1ccc(C(=O)Nc2cccc(NC(=O)c3ccc(OC)cc3OC)n2)c(OC)c1`, the Potency entry was “inactive”.

In the case of `Cc1c(/C=N/N2C(=O)C3C4C=CC(C4)C3C2=O)c2ccccc2n1C` (stereo not given), the Potency result is “inactive”.

As to `COc1ccc(C2NCCCC2c2ccccc2)cc1` (stereo not given), the Potency entry is “inactive”.

As for `S=C(Nc1ccccc1)Nc1ccc2ccccc2c1`, the Potency result was “inactive”.
